Here are results for 30 molecules from PubChem BioAssay (NCATS).

Unmarked numbers belong to inactive results. For part of these data: Results with a measured potency or affinity are listed apart. The source made the active and inactive calls. No rule for the calls is given here.

For assay [1] the following is noted: Ebola virus entry assay, green fluorescence channel.
The conditions of assay [2]: Ebola virus entry assay, blue channel fluorescence.
For assay [3] the following is noted: Ebola virus entry assay, ratio channel.
The conditions of assay [4]: Ebola virus entry assay, green channel fluorescence.
The conditions of assay [5]: Ebola virus entry assay, reporter ratio channel; Channel type: primary.
For assay [6] the following is noted: Ebola virus entry assay, blue channel (ratio component).
For efficacy in this document: 0% is about no effect.

Take `O=Cc1ccc(O)c(O)c1O`: the efficacy in assay [1] was 43%. For the same molecule, the result in assay [2], in assay [3], in assay [4], in assay [5] and in assay [6] was inactive.

`CN1CCCN=C1/C=C/c1cccs1`: the efficacy in assay [1] was -15%. For the same molecule, the call in assay [2], in assay [3], in assay [4], in assay [5] and in assay [6] was inactive.

Consider `Cn1c(=O)c2c(ncn2C)n(C)c1=O`, for which the efficacy in assay [1] was -24.5%. The molecule was classed as inactive in assay [2], in assay [3], in assay [4], in assay [5] and in assay [6].

`CNC(=O)c1c(I)c(NC(=O)CCCCC(=O)Nc2c(I)c(C(=O)O)c(I)c(C(=O)NC)c2I)c(I)c(C(=O)O)c1I`: the efficacy in assay [1] was -24%. In addition, the outcome in assay [2], in assay [3], in assay [4], in assay [5] and in assay [6] was inactive.

As for `CCCCCCCCCCCCCCCCCCOCC(O)CO` (stereo not given), in assay [1], the efficacy was -25.1%. Further, the molecule was classed as inactive in assay [2], in assay [3], in assay [4], in assay [5] and in assay [6].

Consider `COc1ccc(CCC(C)=O)cc1`, for which the efficacy in assay [1] was 11.4%. Besides, the outcome in assay [2], in assay [3], in assay [4], in assay [5] and in assay [6] was inactive.

As to `NS(=O)(=O)c1cc(C(=O)O)c(NCc2ccco2)cc1Cl`, the efficacy in assay [1] is -30.8%. Moreover, the molecule was called inactive in assay [2], in assay [3], in assay [4], in assay [5] and in assay [6].

As for `O=C(O)CCC(=O)OC[C@@H](NC(=O)C(Cl)Cl)[C@H](O)c1ccc([N+](=O)[O-])cc1`, in assay [1], the efficacy was 19.1%. Further, the call in assay [2], in assay [3], in assay [4], in assay [5] and in assay [6] was inactive.

Regarding `O=C(OCC(O)CO)c1ccccc1Nc1ccnc2c(C(F)(F)F)cccc12` (stereo not given), the efficacy in assay [1] is 31.1%. The molecule was called inactive in assay [2], in assay [3], in assay [4], in assay [5] and in assay [6].

Take `Cc1cc(C(C)(C)C)c(O)c(C(C)(C)C)c1`: in assay [1], the efficacy was -23%. In addition, the call in assay [2], in assay [3], in assay [4], in assay [5] and in assay [6] was inactive.

Turning to `C[N+]12CCC(CC1)C(OC(=O)C(O)(c1ccccc1)c1ccccc1)C2` (stereo not given), the efficacy in assay [1] was 11.2%. Besides, the molecule was called inactive in assay [2], in assay [3], in assay [4], in assay [5] and in assay [6].

For the molecule `O=C1O[C@H]([C@@H](O)CO)C(O)=C1O`, in assay [1], the efficacy is -34.4%. For the same molecule, the result in assay [2], in assay [3], in assay [4], in assay [5] and in assay [6] was inactive.

What is called AC50 is the concentration at which the activity in the assay is half-maximal. For `CCOC(=O)[C@H](CCc1ccccc1)N[C@@H](C)C(=O)N(CC(=O)O)C1Cc2ccccc2C1`, the efficacy in assay [1] was 28.2%. Also, the result in assay [2], in assay [4] and in assay [6] was inactive. Also, the AC50 in assay [3] and in assay [5] was 20 µM (active) in each case.

In the case of `O=C(O)CN(CCOCCOCCN(CC(=O)O)CC(=O)O)CC(=O)O`, in assay [1], the efficacy is 19.2%. Besides, the result in assay [2], in assay [3], in assay [4], in assay [5] and in assay [6] was inactive.

Take `COc1ccc2c(c1OC)C(=O)O[C@@H]2[C@H]1c2c(cc3c(c2OC)OCO3)CCN1C`: the efficacy in assay [1] was -21%. Further, the molecule was called inactive in assay [2], in assay [3], in assay [4], in assay [5] and in assay [6].

Consider `C[C@H](O)C(=O)Nc1c(I)c(C(=O)NC(CO)CO)c(I)c(C(=O)NC(CO)CO)c1I`, for which the efficacy in assay [1] is 6.82%. Besides, the outcome in assay [2], in assay [3], in assay [4], in assay [5] and in assay [6] was inactive.

Turning to `Cc1ccc2c(Cl)cc(Cl)c(O)c2n1`, the efficacy in assay [1] is -13.1%. The result in assay [2], in assay [3], in assay [4], in assay [5] and in assay [6] was inactive.

Consider `CCN[C@H]1C[C@H](C)S(=O)(=O)c2sc(S(N)(=O)=O)cc21`, for which the efficacy in assay [1] is 10.6%. In addition, the outcome in assay [2], in assay [3], in assay [4], in assay [5] and in assay [6] was inactive.

Consider `CCOC(=O)c1cccc(N)c1`, for which the efficacy in assay [1] is 16.6%. In addition, the outcome in assay [2], in assay [3], in assay [4], in assay [5] and in assay [6] was inactive.

`CCN(CC)CC1CCCCN1CC(=O)N1c2ccccc2C(=O)Nc2cccnc21` (stereo not given): the efficacy in assay [1] is 31.3%. Besides, the molecule was called inactive in assay [2], in assay [3], in assay [4], in assay [5] and in assay [6].

`N=C(N)c1ccc(OCCCOc2ccc(C(=N)N)cc2)cc1`: in assay [1], the efficacy is 14.7%. For the same molecule, the molecule was called inactive in assay [2], in assay [3], in assay [4], in assay [5] and in assay [6].

Regarding `Cn1c(=O)c2c(ncn2CC2OCCO2)n(C)c1=O`, the efficacy in assay [1] is -17.6%. The molecule was called inactive in assay [2], in assay [3], in assay [4], in assay [5] and in assay [6].

On to `CCCCC(=O)O[C@]1(C(=O)CO)[C@@H](C)C[C@H]2[C@@H]3CCC4=CC(=O)C=C[C@]4(C)[C@@]3(F)[C@@H](O)C[C@@]21C`, for which, in assay [1], the efficacy was 22.2%. Further, the call in assay [2], in assay [3], in assay [4], in assay [5] and in assay [6] was inactive.

Turning to `CCc1nnc(NS(=O)(=O)c2ccc(N)cc2)s1`, the efficacy in assay [1] was -8.59%. Moreover, the molecule was called inactive in assay [2], in assay [3], in assay [4], in assay [5] and in assay [6].

With `CCOc1ccc(NC(C)=O)cc1`, the efficacy in assay [1] is -22.6%. Further, the call in assay [2], in assay [3], in assay [4], in assay [5] and in assay [6] was inactive.

Take `OC[C@@H](O)[C@@H](O)[C@H](O)[C@H](O)CO`: the efficacy in assay [1] is 11.8%. For the same molecule, the call in assay [2], in assay [3], in assay [4], in assay [5] and in assay [6] was inactive.

On to `CCOC(=O)[C@H](CCc1ccccc1)N[C@@H](C)C(=O)N1C(=O)N(C)C[C@H]1C(=O)O`, for which the efficacy in assay [1] was -14.8%. For the same molecule, the call in assay [2], in assay [3], in assay [4], in assay [5] and in assay [6] was inactive.

For `COC(=O)C1=C(C)NC(COC(N)=O)=C(C(=O)OC(C)C)C1c1cccc(Cl)c1Cl` (stereo not given), the efficacy in assay [1] was 27.1%. Also, the molecule was called inactive in assay [2], in assay [4] and in assay [6]. Also, the concentration at half-maximal activity (AC50) in assay [3] and in assay [5] was 22.4 µM (active) throughout.

Consider `CC1(C)[C@@H]2CC[C@@]1(C)C(=O)C2`, for which the efficacy in assay [1] is 9.79%. Further, the outcome in assay [2], in assay [3], in assay [4], in assay [5] and in assay [6] was inactive.

With `CN1[C@@H]2CC[C@H]1CC(NC(=O)n1c(=O)[nH]c3ccccc31)C2` (stereo not given in full), the efficacy in assay [1] is -15.6%. In addition, the molecule was classed as inactive in assay [2], in assay [3], in assay [4], in assay [5] and in assay [6].
